# Source: PubChem BioAssay (The Scripps Research Institute Molecular Screening Center)
# Sampled rows, rich in hits. Any-hit rate of the full collection: about 2.8%.
# rCAG RNA binder: binds r(CAG) RNA repeats; AID 651821; inhibition, % at 3 µM; actives 1.3% (n = 370,000); r(CAG) RNA repeat, TO-PRO-1 dye displacement fluorescence;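 active = inhibition above the plate cutoff, the mean of all test compounds on that plate plus 3 SD, cut at about 35% in these data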;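 also: 0% = DMSO alone and 100% = 100 µM mitoxantrone as full dye displacement; higher means more dye released from RNA so lower well fluorescence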
# MsrA inhibitor: inhibitors of bovine MsrA | purified bovine MsrA, absorbance read-out | inhibition, % at 15.5 µM | actives 0.75% (n = 360,000) | AID 651718; in the data active = inhibition above about 4.5%;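 also: 0% = vehicle wells with enzyme and 100% = reference inhibitor wells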
# sPLA2-III inh: Blocks human group III sPLA2 activity; inhibition, % at 12.2 µM; QFRET BODIPY PC-A2 liposome hydrolysis, fluorescence; actives 0.56% (n = 370,000); Q9NZ20;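 active = inhibition above mean plus 3 SD of compounds lying within the high and low control bounds, cut at about 19% in these data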;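 also: 0% = median of test compound wells and 100% = no enzyme DMSO wells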
# Target sequence (Q9NZ20 whole entry, looked up): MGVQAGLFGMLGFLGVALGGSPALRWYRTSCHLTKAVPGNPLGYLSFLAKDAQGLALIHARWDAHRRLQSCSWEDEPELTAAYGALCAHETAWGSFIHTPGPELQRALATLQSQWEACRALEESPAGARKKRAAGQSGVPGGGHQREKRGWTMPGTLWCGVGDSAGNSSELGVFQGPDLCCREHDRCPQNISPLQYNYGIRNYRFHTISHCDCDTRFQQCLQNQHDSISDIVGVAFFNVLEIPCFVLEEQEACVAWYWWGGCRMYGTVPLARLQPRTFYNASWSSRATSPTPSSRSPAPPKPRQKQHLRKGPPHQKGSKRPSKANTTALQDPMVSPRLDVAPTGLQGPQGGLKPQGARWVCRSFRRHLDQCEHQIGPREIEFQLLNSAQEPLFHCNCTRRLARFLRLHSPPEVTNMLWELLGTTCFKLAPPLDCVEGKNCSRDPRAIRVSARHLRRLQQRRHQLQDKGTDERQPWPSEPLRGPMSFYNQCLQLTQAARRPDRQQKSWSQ
# bovine MsrA act: bovine methionine sulfoxide reductase A activation | purified bovine MsrA, absorbance read-out | activation, % at 10.6 µM | actives 0.3% (n = 360,000); in the data active = activation above about 7.5%;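 also: 0% = vehicle and 100% = reference activator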
# sPLA2 confirm: human GIII-sPLA2 inhibition, confirmation. inhibition, % at 12.2 µM. actives 34% (n = 2,000). shares compounds with sPLA2-III inh. recombinant hGIII-sPLA2, BODIPY PC-A2 QFRET fluorescence;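 active = mean inhibition across triplicates above the hit cutoff set in the earlier primary screen, cut at about 19% in these data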;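 also: 0% = enzyme with DMSO and 100% = DMSO wells lacking enzyme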
# BODIPY interf: 535nm fluorescence interference, HGIII-sPLA2 counter-screen | shares compounds with sPLA2-III inh | BODIPY FL product fluorescence interference, QFRET | inhibition, % at 12.2 µM | actives 8.5% (n = 2,000) | AID 743282;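 active = average inhibition above the solvent-only control mean plus 3 SD, cut at about 6% in these data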;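 also: 0% = DMSO with substrate plus product and 100% = DMSO with substrate alone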
# 535nm interf DR: counter-screen for HGIII-sPLA2 inhibitors: 535nm fluorescence interference, dose response; shares compounds with sPLA2-III inh; BODIPY FL product fluorescence interference, cell-free; IC50, µM; 240 tested, under 10 active;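 active = IC50 at or below 10 µM; inactive = IC50 above 10 µM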
# Active calls of the source: *; x = not tested or not shown.
SMILES,rCAG RNA binder,MsrA inhibitor,sPLA2-III inh,bovine MsrA act,sPLA2 confirm,BODIPY interf,others
CC1CN(Cc2ccccc2Cl)CC(C)O1 (stereo not drawn),-1,0,19*,-3,-1,-10,
Cn1c(=O)c([N+](=O)[O-])c(NCCc2ccccc2)c2ccccc21,2,0,0,-12,x,x,
CNc1nc(-c2ccccc2)nc(-c2ccccc2)c1C#N,1,0,20*,1,-4,-5,
O=C(c1ccoc1)N1CCN(c2cc(-c3ccncc3)nc3cc(-c4cccc(Cl)c4)nn23)CC1,12,0,-9,-3,x,x,
CC1CCCN(S(=O)(=O)c2cccc(C(=O)NCCCN3CCCC3=O)c2)C1 (stereo not drawn),-2,0,20*,-7,9,-3,
CCN(CC)C(=O)C(C)OC(=O)c1ccc(O)cc1 (stereo not drawn),1,0,2,-14,x,x,
O=C(CN1C(=O)/C(=C/c2ccccc2)SC1=S)NNC(=O)c1ccccc1O,9,1,20*,-3,15,-4,
COc1cc(Nc2cc(C)n(-c3ccc(Cl)c(OC)c3)c(=O)c2)ccc1Cl,7,1,-1,x,x,x,
COc1cc2cccc(OC)c(=O)c2c(OC)c1OC,-3,1,-4,-16,x,x,
NC(Cc1ccc(C(F)(F)F)cc1)c1csc(Nc2nncc3ccccc23)n1 (stereo not drawn),7,0,21*,-2,2,-3,
O=C(/C=C/c1ccc2c(c1)OCO2)NCc1ccco1,2,3,20*,-12,-2,-6,
COc1cc(C2Nc3cccc4cccc(c34)N2)cc(OC)c1OC(C)=O,29,0,-8,0,x,x,
O=C(CCl)Nc1nc(-c2ccco2)c(-c2ccco2)s1,14,2,-3,-3,x,x,
Cc1cc(C(=O)NCC(=O)OCC(=O)N(C(C)C)C(C)C)ccc1[N+](=O)[O-],-4,0,21*,-4,1,-9,
COc1cc(C(=O)N/C(=C\c2cn(C)c3ccccc23)C(=O)N2CCN(C)CC2)cc(OC)c1OC,-6,3,-10,-4,x,x,
Cc1cc(C(=O)NNC(=S)Nc2cccc(C(F)(F)F)c2)nn1C,7,1,47*,-1,42*,2,535nm interf DR=>122
Cc1nn(C)cc1-c1n[nH]c(=S)n1-c1ccc(F)cc1,-3,1,29*,0,4,-3,
Cc1ccccc1Nc1nc(N)nc(CCl)n1,-3,-1,20*,-3,3,-8,
COCCn1c(SCC(=O)Nc2cc(C)nn2-c2ccccc2)nnc1-c1ccncc1,-3,0,20*,3,4,-7,
O=S(=O)(NCCSc1ccccc1)c1ccc(F)cc1,-2,0,-24,-11,x,x,
Cc1ccccc1OCCC(=O)NNC(=O)c1ccccc1F,0,0,-3,0,x,x,
O=C(Nc1nnc(SCC(=O)N2CCCc3ccccc32)s1)c1ccc2ccccc2c1,2,2,20*,-4,-49,-9,
CC(C)Oc1ccc(CC2CC(=O)NC2=O)cc1 (stereo not drawn),2,1,5,3,x,x,
c1ccc2cc(OCCOCCOc3ccc4ccccc4c3)ccc2c1,-4,0,4,-8,x,x,
Cc1ccn2c(Nc3ccccc3C)c(-c3ccccn3)nc2c1,-1,2,21*,-3,30*,-21,535nm interf DR=>122
SMILES,rCAG RNA binder,MsrA inhibitor,sPLA2-III inh,bovine MsrA act,sPLA2 confirm,BODIPY interf,others
O=C(/C(=C/c1ccc(Cl)cc1)c1nc2ccccc2[nH]1)c1ccccc1,10,1,-2,-3,x,x,
COc1cc(CNn2c(C)n[nH]c2=S)cc(Cl)c1OCC(=O)NC(C)(C)C,0,0,29*,0,25*,-4,
Cc1cc(C)cc(NS(=O)(=O)c2ccc(NC(=O)c3ccccc3C(=O)O)cc2)c1,1,-1,-3,-6,x,x,
CCOC(=O)c1c(CSC(=N)N)n(-c2ccc(C)cc2)c2cc(Br)c(OC(C)=O)cc12,12,-1,26*,-1,11,-13,
CCOc1ccccc1C(=O)NN1C(=O)C2CCCCC2C1=O (stereo not drawn),-5,-1,22*,0,-2,-2,
O=c1sc2ccccc2n1CCOc1ccccc1,-3,-1,-6,1,x,x,
C/C=C/c1cnc2c(c1)C(=O)N([C@H](C)CO)C[C@@H](C)[C@@H](CN(C)C(=O)NC1CCCC1)O2,2,1,6,-2,x,x,
CC1CCN(c2ccc(C(=O)O)cc2NS(=O)(=O)c2ccc(F)cc2)CC1,20,x,-9,x,x,x,
CCOC(=O)C1C(c2ccc(C)o2)NC(=O)NC1(O)C(F)(F)F (stereo not drawn),-3,0,20*,2,0,-4,
O=C(CCN1C(=O)/C(=C/c2cccs2)SC1=S)Nc1ccc(O)cc1,13,0,-44,-2,x,x,
CC1CCN(CC(=O)Nc2cc(C(F)(F)F)ccc2Cl)CC1,-2,0,21*,2,7,-8,
NS(=O)(=O)c1ccc(F)c(C(=O)O)c1,-1,0,26*,-4,4,-6,
COc1ccc(NC(=O)NNC(=O)c2cc3ccccc3cc2O)cc1,23,1,22*,-5,23*,2,
C=CCNC(=S)NNC(=O)c1cccn(Cc2ccc(Cl)c(Cl)c2)c1=O,8,1,25*,-1,31*,-5,535nm interf DR=>122
CC(C)Oc1ccc(CC(=O)NNC(=S)Nc2ccccc2)cc1,1,1,29*,1,30*,-5,535nm interf DR=>122
Cc1cc(C(=O)c2ccc(Cl)cc2)c(NC(=O)CCl)s1,-4,0,19*,-5,3,-7,
O=C(N/N=C/c1sc2ccccc2c1O)c1ccccc1,x,x,x,-4,x,x,
OC(c1ccccc1)c1ccccc1CN1CCCNC1=S (stereo not drawn),4,0,19*,-7,10,-1,
O=C(Nc1nnc([C@@H]2C[C@H](O)[C@@H](CO)O2)s1)c1ccccc1Cl,0,0,20*,0,0,-2,
COCCNC(=S)N1CCN(c2nc(-c3cccc(OC)c3)cs2)CC1,-1,1,-1,-3,x,x,
CCOc1ccccc1N(CC(=O)Nc1ccc(S(=O)(=O)N2CCOCC2)cc1)S(=O)(=O)c1ccc(Cl)cc1,0,0,23*,-9,-5,-4,
C[C@@H]1CN([C@H](C)CO)C(=O)CCCn2nncc2CO[C@@H]1CN(C)C(=O)c1ccccc1,2,0,21*,-1,-1,-5,
O=C(N/N=C/c1ccc(-c2ccccc2Cl)o1)c1ccccc1,5,3,-6,-5,x,x,
NCCCCc1ccc2ccc3cccc4ccc1c2c34,20,2,15,-2,x,x,
CCCNC(=O)C1CCC(CNS(=O)(=O)c2ccc3c(c2)CC(C)N3C(C)=O)CC1 (stereo not drawn),-4,1,2,0,x,x,
